Source: article PMC4336329 (PLoS ONE, 2015)
About 14,000 (4.5%) of roughly 310,000 compounds showed an effect of 50% or more. Effects have a minus sign here. For the sample, strong results were picked, then their nearest neighbours and some compounds at random.

Molecular target: human ether-à-go-go-related gene (hERG) potassium channel (human, UniProt Q12809)
Assay: primary screen, population patch clamp on CHO cells stably expressing hERG; higher = less effect of the substance
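Note: peak tail current of the secondary pulse compared with the same well before compound.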

Sequence of human ether-à-go-go-related gene (hERG) potassium channel (Q12809 whole entry, looked up): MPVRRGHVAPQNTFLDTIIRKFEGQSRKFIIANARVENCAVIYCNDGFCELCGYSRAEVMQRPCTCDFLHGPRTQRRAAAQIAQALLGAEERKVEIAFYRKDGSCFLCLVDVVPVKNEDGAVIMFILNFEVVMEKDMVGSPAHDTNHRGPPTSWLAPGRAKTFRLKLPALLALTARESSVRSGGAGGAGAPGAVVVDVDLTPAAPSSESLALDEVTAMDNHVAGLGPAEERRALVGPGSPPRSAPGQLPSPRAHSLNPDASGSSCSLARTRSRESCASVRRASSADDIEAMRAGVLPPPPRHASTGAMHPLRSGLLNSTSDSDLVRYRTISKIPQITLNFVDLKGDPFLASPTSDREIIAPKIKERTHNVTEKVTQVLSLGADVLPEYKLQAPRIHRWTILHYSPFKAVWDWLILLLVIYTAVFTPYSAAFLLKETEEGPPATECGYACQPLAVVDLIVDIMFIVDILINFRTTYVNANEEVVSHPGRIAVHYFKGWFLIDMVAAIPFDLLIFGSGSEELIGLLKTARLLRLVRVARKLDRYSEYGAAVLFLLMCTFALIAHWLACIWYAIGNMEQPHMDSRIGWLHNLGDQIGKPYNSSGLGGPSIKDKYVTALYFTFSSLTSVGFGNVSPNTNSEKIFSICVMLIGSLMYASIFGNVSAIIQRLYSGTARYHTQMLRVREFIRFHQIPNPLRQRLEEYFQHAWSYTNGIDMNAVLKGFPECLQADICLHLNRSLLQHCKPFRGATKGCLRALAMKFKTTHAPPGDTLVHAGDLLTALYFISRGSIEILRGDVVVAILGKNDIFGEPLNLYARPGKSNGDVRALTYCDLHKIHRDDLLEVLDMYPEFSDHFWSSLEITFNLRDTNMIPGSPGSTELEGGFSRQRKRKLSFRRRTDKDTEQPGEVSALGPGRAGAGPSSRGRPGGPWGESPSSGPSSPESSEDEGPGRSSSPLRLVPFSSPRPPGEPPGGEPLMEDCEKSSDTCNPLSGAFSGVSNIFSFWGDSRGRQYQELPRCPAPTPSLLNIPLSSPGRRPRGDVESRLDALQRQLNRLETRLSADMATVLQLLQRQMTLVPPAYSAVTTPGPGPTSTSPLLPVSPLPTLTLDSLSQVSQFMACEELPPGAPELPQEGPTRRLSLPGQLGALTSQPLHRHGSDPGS

SMILES | hERG current change (%, negative = inhibition) at 10uM [%]
COc1ccccc1C1CC(c2ccc(NS(C)(=O)=O)cc2)=NN1C(=O)c1ccccc1 (stereo not drawn) | -50.9
Oc1ccc2ccccc2c1CN1CCOCC1 | -6.06
O=C(Cc1ccccc1)Nc1ncccc1Cl | 6.6
CCOC(=O)c1c(C)noc1CP(=O)(c1ccccc1)c1ccccc1 | -6.61
c1ccc2oc(-c3[nH]ncc3CN(Cc3ccncc3)CC3CCCO3)cc2c1 (stereo not drawn) | -22.6
CCCCCN(C(=O)CCC(=O)OCC(=O)N(C)Cc1ccc(C)cc1)c1c(N)n(CCCC)c(=O)[nH]c1=O | 1.93
Cc1oc2ccc(O)c(CN(C)C)c2c1C(=O)c1ccccc1 | -42.4
CC(C)c1cccc(OCCCCN(C)C)c1.O=C(O)C(=O)O | -14.1
Cc1nc(Nc2ccccc2C(F)(F)F)sc1C(=O)N(C)C | 21.7
O=S(=O)(NCCCCCNS(=O)(=O)c1ccccc1)c1ccccc1 | -2.98
O=C(NCCCN1CCCC1)Nc1ccc(F)cc1 | 4.71
S=C1NC(c2ccccc2)=CC(c2ccccc2)N1 (stereo not drawn) | 6.64
COc1ccc2[nH]cc(CCN3C(=O)CCC3=O)c2c1 | 10.7
O=C(NCc1ccccn1)c1ccc(OC2CCN(Cc3ccc(F)cc3F)CC2)cc1 | -25.9
Cn1c(-c2ccc(Cl)nc2)nc2cc(Cl)ccc21 | -9.09
CCCNC(=O)N1[C@H]2CC[C@@H]1C(C(=O)OC)=C(c1ccc(F)cc1OCc1ccccc1)C2 | -23.3
CSc1nc(C)c(Oc2ccccc2)c(=O)n1C | 5.82
CN(CC(=O)Nc1cccc(F)c1)C(=O)c1ccncc1 | 4.28
CS(=O)(=O)Nc1ccc(C(=O)NCCSCc2c(F)cccc2Cl)cc1 | -57.7
O=c1cc(N2CCN(Cc3ccccc3)CC2)c(-c2ccccc2)n[nH]1 | -1.87
O=S(=O)(Nc1ccccc1Cl)c1cc(NC(=S)NCCN2CCOCC2)ccc1Cl | 14

SMILES | hERG current change (%, negative = inhibition) at 10uM [%]
O=C1c2ccccc2NC(c2c(Cl)cccc2Cl)N1Cc1ccccc1 (stereo not drawn) | 7.98
CCOC(=O)CSc1ccc2nnc(CCNS(=O)(=O)c3ccc(C)cc3)n2n1 | 4.23
N#Cc1cc2c(nc1SCC(=O)O)CCCCC2 | 3.05
CCCC(=O)NCCc1nc2cc([N+](=O)[O-])ccc2n1C | -16.4
Cc1ccc(S(=O)(=O)CCC(=O)N2CCN(c3ccc([N+](=O)[O-])cc3)CC2)cc1 | -70.8
Cc1cc(C(=O)Nc2c(F)c(F)c(F)c(F)c2F)n(-c2ccccc2)n1 | -59.1
O=C(Nc1ccncc1)c1cccc(S(=O)(=O)N2CCOCC2)c1 | -58.4
O=C1CCN(CCCc2ccccc2)CCN1CCO | 2.01
O=C(Nc1nc2ccccc2s1)C1CCN(S(=O)(=O)c2cc([N+](=O)[O-])ccc2Cl)CC1 | 10.4
Cc1ccc(C)c(N2CCN(CCCNC(=O)Cn3cccc3C(=O)c3ccccc3C)CC2)c1 | -74
CCC(=O)NC(c1cccs1)c1cc(Cl)c2cccnc2c1O (stereo not drawn) | -2.87
CCN(CC)S(=O)(=O)c1cccc(-c2nnc(SCc3nnc(-c4ccccc4)o3)n2C)c1 | -67.4
CCOc1cc([C@@H]2C[C@H]3CN(c4ccccc4)C(=O)[C@]34CCCN24)ccc1OC | -10.4
O=[N+]([O-])c1cccc(Cl)c1NCCNc1ncc(C(F)(F)F)cc1Cl | 15.6
CC(C)OP(=O)(OC(C)C)/C(C=O)=N\Nc1ccc([N+](=O)[O-])cc1 | -55.1
COCCCNC(=O)c1sc2ncnc(N3CCc4ccccc4C3)c2c1C | -23.9
O=C(CSc1ccc(Br)cc1)NC1CCS(=O)(=O)C1 (stereo not drawn) | 5.33
COc1ccc(CN2CCN(c3ccccc3F)CC2)c(OC)c1 | -75.1
Cc1nnc(SCC(=O)NC2CCCc3ccccc32)n1-c1ccccc1 (stereo not drawn) | -0.602
COc1ccccc1OCCNC(=O)c1cc(=O)[nH]c2ccccc12 | -4.62
CCn1c(CNC(=O)c2ccco2)nnc1SCC(=O)Nc1ccc(Br)cc1F | -54.8
